Structures are written as SMILES. “And” between values parts separate entries of the source, which are not always exact repeats. Identical values can stand only once. This is part of a sample that, as a whole, favours compounds with a hit. Of some 83,000 tested, about 20% had one in any assay.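 Growth was measured after 48 h exposure to one concentration of compound in 96-well plates. Values under 10 count as active.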 The source made the active and inactive calls.

For the first assay, the system named is NCI-H322M lung. Briefly: NCI-60 one-dose screen, 48 h (100 = growth as untreated, 0 = no growth, -100 = all killed). Conditions: 10 µM unless noted.
For `CN(C)CCN1C(=O)c2c(c3c4ccccc4n4c3c3c2c2ccccc2n3C2CC(O)C(O)C4(C)O2)C1=O` (configuration not stated), the growth was 34.8% (inactive).

`O/N=C(/c1ccccc1)c1ccc2c3c(cccc13)CC2`: the growth was 106% (inactive) and 102% (inactive).

Consider `CCNC(=O)Oc1ccc(/C(=C(/C)Cc2ccc(OC)cc2)c2ccc(OCCN(CC)CC)cc2)cc1`, for which the growth was 76.9% (inactive).

`Cc1nnc(NS(=O)(=O)c2ccc(N=Nc3ccc(N)nc3N)cc2)s1`: the growth was 114% (inactive) and 92.8% (inactive).

Turning to `Cn1cc(C2=C(c3cccc4ccccc34)C(=O)NC2=O)c2cc(Br)ccc21`, the growth is 100% (inactive).

Regarding `Cc1ccc2nc3ccccc3c(NCc3ccc(Cl)cc3)c2c1`, the growth is 55.9% (inactive).

`Brc1ccc(/C=C(/C2=NCCN2)n2ccc3ccccc32)cc1`: the growth is 75.7% (inactive).

Consider `Cn1cc2c(=O)nc3c(-c4nc5ccccc5[nH]4)n[nH]n3c2n1`, for which the growth is 91.8% (inactive).

In the case of `Cc1ccc2[nH]c(=S)[nH]c(=O)c2c1`, the growth was 102% (inactive).

Regarding `N#CC1=C(N)Oc2c(sc3c(Br)cccc23)C1c1ccccn1` (configuration not stated), the growth is 51.1% (inactive).

Consider `Cc1nc2sc(C(=O)Nc3cccc4ncccc34)c(N)c2cc1C(C)O` (configuration not stated), for which the growth was 79.7% (inactive).

Take `COc1ccc2c(O)c(/C=C3\N=Nc4nc(C)ccc43)oc2c1CC1CCNCC1`: the growth is 80.8% (inactive).

Regarding `Clc1ccc(Nc2nc(Nc3ccc(Cl)cc3)nc(Nc3ccc(-c4cc(-c5cccc(Cl)c5)on4)cc3)n2)cc1`, the growth was 85.2% (inactive).

For the compound `O=C(/C=C/c1ccc(Cl)s1)c1ccc(Cl)s1`, the growth was 97.4% (inactive).

In the case of `O=C1/C(=C/c2ccc(-c3cccc(C(F)(F)F)c3)o2)SC(=S)N1CCc1ccc(O)cc1`, the growth was 90.3% (inactive).

In the case of `O=C(CCN1CCOCC1)Nc1cccc(-n2cc(-c3ccncc3)c(-c3ccc(Cl)c(O)c3)n2)c1`, the growth is 60.4% (inactive).

Take `CCn1cc(C(=O)NN=C2CCCC2)c(=O)c2ccc(C)nc21`: the growth was 82.4% (inactive).

As for `CCOc1ccccc1NC(=O)c1cc2ccccc2cc1O`, the growth was 84.1% (inactive).

For `O=C(c1ccc(Nc2nccc(NCCCNc3ccnc4cc(Cl)ccc34)n2)cc1)N1CCCCC1`, the growth is 57.6% (inactive).

Turning to `S=c1nc(CS)[nH]c2ccccc12`, the growth was 95.6% (inactive).

As for `Clc1ccc(/C=N\N2CCCCCC2)cc1`, the growth was 104% (inactive).

Consider `CC(=O)OC[C@]12CCC(C)(C)C=C1[C@H]1CC[C@@H]3[C@@]4(C)CCCNC(C)(C)[C@@H]4CC[C@@]3(C)[C@]1(C)CC2`, for which the growth is 98.9% (inactive).

On to `Cc1[nH]c(C(=O)Nc2nc3ccc(NC(=O)CCN)cc3s2)c(Cl)c1Cl`, for which the growth is 94% (inactive).

Take `COc1ccc(C(=O)c2ccc(OC)c(OC)c2OC)cc1`: the growth is 59% (inactive).

For `COc1cc(NC2CCCCC2O)c2nc(-c3ccc(Cl)cc3)ccc2c1` (configuration not stated), the growth is 88.8% (inactive) and 88.2% (inactive).

Turning to `CN1CCCc2cc(/C=C3\SC(=S)N(C(Cc4ccc(O)cc4)C(=O)O)C3=O)ccc21` (configuration not stated), the growth is 108% (inactive).

On to `CCCCC1COc2cccc3c2N1C=C/C3=C\C(=O)N(C)c1cccc(Cl)c1` (configuration not stated), for which the growth is 110% (inactive).

With `O=C(NNc1ccccc1)C1CCCN1` (configuration not stated), the growth was 86% (inactive).

Turning to `O=C1C=C(Nc2ccccc2)c2ncccc2C1=O`, the growth is -97.5% (active).

As to `O=C1/C(=C/c2ccccc2[N+](=O)[O-])Cc2ccccc21`, the growth was 65.2% (inactive) and 71.3% (inactive).

Take `COc1ccc(/C=C2/C(=O)N=C3N2NC(c2ccccc2)=CN3c2ccccc2)cc1`: the growth was 103% (inactive).

As for `CCN(CC)CCCN1C(=O)c2c(c(C)c3c(oc4cc(OC)ccc43)c2C)C1=O`, the growth is 94.2% (inactive).

For the compound `CC[C@]12CN3CCc4c([nH]c5ccccc45)[C@@](C(=O)OC)(c4cc5c(cc4OC)N(C)[C@H]4[C@@](O)(C(=O)OC)[C@H](OC(C)=O)[C@]6(CC)C=CCN7CC[C@]54[C@@H]76)CC(C3)[C@H]1O2` (some centres not stated), the growth was 41% (inactive).

Regarding `O=C(/C=C\c1ccc(Cl)c(Cl)c1)c1ccccc1`, the growth is 107% (inactive).

For another assay, the system named is HOP-62 NSCLC. Described as above. Conditions: 10 µM unless noted.
Regarding `CN(C)CCN1C(=O)c2c(c3c4ccccc4n4c3c3c2c2ccccc2n3C2CC(O)C(O)C4(C)O2)C1=O` (configuration not stated), the growth is 14.2% (inactive).

In the case of `O/N=C(/c1ccccc1)c1ccc2c3c(cccc13)CC2`, the growth was 93.1% (inactive) and 94.1% (inactive).

Turning to `CCNC(=O)Oc1ccc(/C(=C(/C)Cc2ccc(OC)cc2)c2ccc(OCCN(CC)CC)cc2)cc1`, the growth was 76.3% (inactive).

As for `Cc1nnc(NS(=O)(=O)c2ccc(N=Nc3ccc(N)nc3N)cc2)s1`, the growth was 113% (inactive).

Take `Cn1cc(C2=C(c3cccc4ccccc34)C(=O)NC2=O)c2cc(Br)ccc21`: the growth was 111% (inactive).

`Cc1ccc2nc3ccccc3c(NCc3ccc(Cl)cc3)c2c1`: the growth is 65.3% (inactive).

For the compound `Brc1ccc(/C=C(/C2=NCCN2)n2ccc3ccccc32)cc1`, the growth is 68.3% (inactive).

In the case of `Cn1cc2c(=O)nc3c(-c4nc5ccccc5[nH]4)n[nH]n3c2n1`, the growth was 73% (inactive).

Take `Cc1ccc2[nH]c(=S)[nH]c(=O)c2c1`: the growth was 99.4% (inactive).

For `N#CC1=C(N)Oc2c(sc3c(Br)cccc23)C1c1ccccn1` (configuration not stated), the growth is 30.9% (inactive).

`Cc1nc2sc(C(=O)Nc3cccc4ncccc34)c(N)c2cc1C(C)O` (configuration not stated): the growth was 68.1% (inactive).

Turning to `COc1ccc2c(O)c(/C=C3\N=Nc4nc(C)ccc43)oc2c1CC1CCNCC1`, the growth is 64.3% (inactive).

Take `Clc1ccc(Nc2nc(Nc3ccc(Cl)cc3)nc(Nc3ccc(-c4cc(-c5cccc(Cl)c5)on4)cc3)n2)cc1`: the growth is 115% (inactive).

Regarding `O=C1/C(=C/c2ccc(-c3cccc(C(F)(F)F)c3)o2)SC(=S)N1CCc1ccc(O)cc1`, the growth is 88.9% (inactive).

With `O=C(CCN1CCOCC1)Nc1cccc(-n2cc(-c3ccncc3)c(-c3ccc(Cl)c(O)c3)n2)c1`, the growth is 28% (inactive).

For `O=C(Nc1ccc(Cl)c(Cl)c1)Nc1ccc(Cl)c(Cl)c1`, the growth was -83.4% (active) and 40.8% (inactive).

In the case of `CCn1cc(C(=O)NN=C2CCCC2)c(=O)c2ccc(C)nc21`, the growth was 93.3% (inactive).

For `CCOc1ccccc1NC(=O)c1cc2ccccc2cc1O`, the growth is 98.4% (inactive).

On to `O=C(c1ccc(Nc2nccc(NCCCNc3ccnc4cc(Cl)ccc34)n2)cc1)N1CCCCC1`, for which the growth is 57.5% (inactive).

For the compound `Cc1ccc(-c2nc3nc(-c4ccc(Br)cc4)nc(N4CCCNCC4)c3o2)cc1`, the growth was 82% (inactive).

With `S=c1nc(CS)[nH]c2ccccc12`, the growth was 89.6% (inactive).

For the compound `Cc1ccc2c(c1)C(C)Cc1c(ncnc1-n1cnc3cc(C)ccc31)N2C` (configuration not stated), the growth is 27.6% (inactive).

Regarding `Clc1ccc(/C=N\N2CCCCCC2)cc1`, the growth was 105% (inactive) and 95.9% (inactive).

Regarding `CC(=O)OC[C@]12CCC(C)(C)C=C1[C@H]1CC[C@@H]3[C@@]4(C)CCCNC(C)(C)[C@@H]4CC[C@@]3(C)[C@]1(C)CC2`, the growth is 91.8% (inactive).

Regarding `Cc1[nH]c(C(=O)Nc2nc3ccc(NC(=O)CCN)cc3s2)c(Cl)c1Cl`, the growth is 74.6% (inactive).

Turning to `COc1ccc(C(=O)c2ccc(OC)c(OC)c2OC)cc1`, the growth was 41.7% (inactive) and 25.5% (inactive).

As for `COc1cc(NC2CCCCC2O)c2nc(-c3ccc(Cl)cc3)ccc2c1` (configuration not stated), the growth is 109% (inactive) and 108% (inactive).

Consider `CN1CCCc2cc(/C=C3\SC(=S)N(C(Cc4ccc(O)cc4)C(=O)O)C3=O)ccc21` (configuration not stated), for which the growth was 109% (inactive).

Consider `Cc1cc(N2CCN(CC(=O)Nc3ccc4c(ccn4Cc4ccccc4)c3)CC2)nc(N2CCCCCC2)n1`, for which the growth is 59.8% (inactive).

Regarding `CCCCC1COc2cccc3c2N1C=C/C3=C\C(=O)N(C)c1cccc(Cl)c1` (configuration not stated), the growth was 109% (inactive).

As for `O=C(NNc1ccccc1)C1CCCN1` (configuration not stated), the growth is 76.7% (inactive).

Turning to `O=C1C=C(Nc2ccccc2)c2ncccc2C1=O`, the growth was -90.4% (active).

Take `Nc1nc(CSc2n[nH]c(N)n2)nc(Nc2ccccc2)n1`: the growth was 106% (inactive).

With `O=C1/C(=C/c2ccccc2[N+](=O)[O-])Cc2ccccc21`, the growth is 57.6% (inactive) and 32.8% (inactive).

With `COc1ccc(/C=C2/C(=O)N=C3N2NC(c2ccccc2)=CN3c2ccccc2)cc1`, the growth was 105% (inactive).

In the case of `CCN(CC)CCCN1C(=O)c2c(c(C)c3c(oc4cc(OC)ccc43)c2C)C1=O`, the growth was 109% (inactive).

In the case of `CC[C@]12CN3CCc4c([nH]c5ccccc45)[C@@](C(=O)OC)(c4cc5c(cc4OC)N(C)[C@H]4[C@@](O)(C(=O)OC)[C@H](OC(C)=O)[C@]6(CC)C=CCN7CC[C@]54[C@@H]76)CC(C3)[C@H]1O2` (some centres not stated), the growth is 50.9% (inactive).

In the case of `O=C(/C=C\c1ccc(Cl)c(Cl)c1)c1ccccc1`, the growth was 100% (inactive) and 91.4% (inactive).
